Results: PubChem BioAssay AID504406 (Broad Institute, 2011)
The whole screen tested about 320,000 compounds, of which about 190 (0.059%) were called active. This is one part of a sample in which actives are shown more often than they occur. Cut-off read from the data, not from the text of the source: active = inhibition above about 10% (passing the limit was not always enough); inconclusive = no clear call, values can overlap the other calls.

target: UDP-galactopyranose mutase (Mycobacterium tuberculosis (strain ATCC 25618 / H37Rv)) (UniProt P9WIQ1); test: blockers of Mtb UDP-galactopyranose mutase – biochemical, fluorescence polarization, single point, primary screen (AID 504406); settings: purified UGM, fluorescence polarization probe displacement; at 10 µM; hits give high values
Sequence (P9WIQ1 whole entry, looked up): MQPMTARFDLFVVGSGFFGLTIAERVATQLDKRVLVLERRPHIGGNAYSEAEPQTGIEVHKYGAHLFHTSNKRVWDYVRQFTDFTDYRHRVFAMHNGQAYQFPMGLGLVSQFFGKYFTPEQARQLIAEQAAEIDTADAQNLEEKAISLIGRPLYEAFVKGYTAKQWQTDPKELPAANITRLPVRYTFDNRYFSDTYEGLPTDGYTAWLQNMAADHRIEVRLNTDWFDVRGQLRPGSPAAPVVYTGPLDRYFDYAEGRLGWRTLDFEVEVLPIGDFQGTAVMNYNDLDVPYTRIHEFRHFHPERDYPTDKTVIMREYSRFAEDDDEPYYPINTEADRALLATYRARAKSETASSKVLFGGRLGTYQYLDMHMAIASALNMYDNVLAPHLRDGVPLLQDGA

| SMILES | inhibition |
| --- | --- |
| Cc1nc(NCc2ccccc2)c(C(N)=O)c2c1COC(C)(C)C2 | -0.415% (inactive) |
| COCCCNC(=O)c1ccc(CNS(=O)(=O)c2ccc(NC(C)=O)cc2)cc1 | 0.487% (inactive) |
| COc1ccc(N2CCN(S(=O)(=O)c3cc(Br)cnc3N)CC2)cc1 | 1.41% (inactive) |
| O=C(NCCN1CCOCC1)c1cc(Sc2cccc(Cl)c2)nc2ccccc12 | -0.717% (inactive) |
| O=C(NCc1nnc(SCC(=O)N2CCCc3ccccc32)o1)c1ccccc1F | -0.239% (inactive) |
| NC1=NC(=O)C(Cc2cccc(Cl)c2)S1 (stereo unspecified) | -2.61% (inactive) |
| COc1cccc(CNC(=O)CCC2CCCN(C(=O)c3ccoc3C)C2)c1 (stereo unspecified) | -0.384% (inactive) |
| CC(C)(C)CN1CCNC(=O)C1CC(=O)NC1Cc2ccccc2C1 (stereo unspecified) | -0.537% (inactive) |
| Cc1ccc(N)cc1-n1c(C)ccc1C | -4.8% (inactive) |
| O=C(CCCN1C(=O)c2ccccc2C1=O)Oc1ccc(Cl)cc1 | 1.46% (inactive) |
| Cc1ccc(S(=O)(=O)N(CC(=O)N/N=C/c2ccc(F)cc2)c2cccc3cccnc23)cc1 | 1.31% (inactive) |
| O=C(O)C1CC=CCC1C(=O)NCCc1ccccc1 (stereo unspecified) | -0.437% (inactive) |
| CC(C)CNC(=O)C(=O)NCC(c1ccc2c(c1)OCO2)N1CCOCC1 (stereo unspecified) | -1.37% (inactive) |
| CC(OC(=O)CCC(=O)c1ccccc1)C(=O)Nc1ccc(F)cc1 (stereo unspecified) | 0.19% (inactive) |
| CN(C)S(=O)(=O)c1ccc2oc(SCC(=O)Nc3ccccc3F)nc2c1 | -1.09% (inactive) |
| Cc1cccc(NC(=O)c2ccc3c(=O)n(CC4CCCO4)c(=S)[nH]c3c2)c1 (stereo unspecified) | 0.387% (inactive) |
| Cc1ccc(CCn2c3c(c4ccccc42)CN(C)CC3)cn1 | 0.129% (inactive) |
| O=C(Nc1ccc([N+](=O)[O-])cc1)OCCc1ccccn1 | -0.463% (inactive) |
| CC(=O)N1CC2(C)CN(C(C)=O)CC(C)(C1)C2=O | -1.57% (inactive) |
| COc1ccccc1NC(=O)N1CCCC1C(=O)NCc1cccs1 (stereo unspecified) | 0.501% (inactive) |
| CCN(CC)S(=O)(=O)c1ccc(N2CCCC2)c(NS(=O)(=O)c2cccs2)c1 | -0.858% (inactive) |
| CCN(CC(=O)Nc1cccc(S(N)(=O)=O)c1)Cc1nc2ccccc2c(=O)[nH]1 | 0.435% (inactive) |
| CCOc1ccc(CCNC(=O)COC(=O)c2ccc(F)c(S(=O)(=O)N3CCOCC3)c2)cc1OCC | 0.417% (inactive) |

| SMILES | inhibition |
| --- | --- |
| Cc1cc(C(=O)OCC(=O)Nc2ccc(F)c(F)c2)c(C)o1 | -0.0838% (inactive) |
| CN1C(=O)CC(N2CCN(c3ccccn3)CC2)C1=O (stereo unspecified) | -2.59% (inactive) |
| CCOC(=O)C1(Cc2cccc(OC)c2)CCCN(C(=O)CCSC)C1 (stereo unspecified) | 1.34% (inactive) |
| Cc1nn(C)cc1N1C(=O)c2cccc3c(N)ccc(c23)C1=O | 31.9% (active) |
| COc1ccc(C(C)NC(=O)C23CC4CC(CC(C4)C2)C3)cc1 (stereo unspecified) | 0.347% (inactive) |
| COc1cc(CC(=O)N2CCC(n3nccc3NC(=O)C3CC3)CC2)cc(OC)c1OC | 0.38% (inactive) |
| S=C(NCCc1ccccc1)N1CCn2cccc2C1c1ccncc1 (stereo unspecified) | 0.92% (inactive) |
| CC(C)N(C(=O)Cn1cc(SCC(=O)N2CCCC2)c2ccccc21)C(C)C | 0.81% (inactive) |
| CC(=O)C1=C(O)C(=O)N(c2ccc(S(N)(=O)=O)cc2)C1c1ccccc1F (stereo unspecified) | 3.63% (inactive) |
| COc1ccc(/C=C/C(=O)OCC(=O)NC2CCCCCC2)cc1OC | 29.9% (active) |
| C=C(Br)CN1CCN(CC(=C)Br)CC1 | 2.58% (inactive) |
| O=C1CCC(C(=O)N2CCN(c3ccccc3Cl)CC2)CN1CC1CCCCC1 (stereo unspecified) | 0.849% (inactive) |
| COc1ccc(-c2nnc(SC(=O)N3c4ccccc4Sc4ccccc43)o2)cc1 | -0.412% (inactive) |
| Cc1ccc(S(=O)(=O)NC2CCCCCC2)cc1C(N)=O | 1.67% (inactive) |
| Cc1ccc(-c2nn(-c3cccc(F)c3)cc2CNCCc2ccncc2)o1 | -3.08% (inactive) |
| Cc1cc(C)n(CCNC(=O)CC2C(=O)NCCN2Cc2ccc(C)o2)n1 (stereo unspecified) | -1.39% (inactive) |
| CC(CCc1ccccc1)NCC(O)c1cccc([N+](=O)[O-])c1 (stereo unspecified) | -0.221% (inactive) |
| COC(=O)C[n+]1cccc2ccccc21 | 13.9% (active) |
| CC(=O)c1nn(-c2cccc(Br)c2)cc1C(=O)c1cccc2ccccc12 | 2.24% (inactive) |
| CN1C(=O)c2cccc3c(N)ccc(c23)C1=O | 24.4% (active) |
| O=[N+]([O-])c1cc(S(=O)(=O)Nc2cccc(Cl)c2)ccc1N=Nc1c(O)[nH]c2ccccc12 | 3.07% (inactive) |
| CC1CCC2(CC1)NC(=O)N(CC(=O)c1cccn1C)C2=O (stereo unspecified) | -1.14% (inactive) |
| CCc1c(C)[nH]c(=S)c(C#N)c1C | 1.29% (inactive) |

| SMILES | inhibition |
| --- | --- |
| COc1ccccc1NC(=O)C(C)OC(=O)c1ccc(-n2cnnn2)cc1 (stereo unspecified) | -1.34% (inactive) |
| COc1ccccc1CNC(=O)c1ccc(N(C)S(=O)(=O)c2ccc(C)cc2)cc1 | -1.48% (inactive) |
| CC(C)CCNc1nc(N2CCCC2)c2c(c1C#N)CCN(C)C2 | 3.98% (inactive) |
| CNC[C@@H]1Oc2c(NS(C)(=O)=O)cccc2C(=O)N([C@@H](C)CO)C[C@H]1C | -0.151% (inactive) |
| NC(=O)C1CC=CCC1C(=O)OCC(Cl)=C(Cl)Cl (stereo unspecified) | -1.58% (inactive) |
| Cc1cccc(N(C)C(=O)CN2C(=O)COc3ccc(S(=O)(=O)N4CCCCCC4)cc32)c1 | -1.26% (inactive) |
| CCCCCCCCc1c(O)nc(-n2[nH]c(C)c(CCO)c2=O)[nH]c1=O | 2.37% (inactive) |
| Cc1ccc2c(CC(=O)NCc3cccs3)coc2c1 | -2.27% (inactive) |
| COc1cccc(C2=CC(=O)C[C@H](c3ccc(OC)c(OC)c3)C2)c1 | -3.83% (inactive) |
| CC(C)Oc1ccccc1C(=O)NC(CO)C(=O)O (stereo unspecified) | -1.15% (inactive) |
| ONC(=Nc1ccccc1)c1ccccc1Cl | 0.392% (inactive) |
| Cn1c(CC2Sc3ccccc3NC2=O)nnc1SCC(=O)c1ccc(Cl)cc1 (stereo unspecified) | 1.26% (inactive) |
| COc1cccc(NC(=O)Cn2c3ccccc3c3nc4n(c(=O)c32)CCS4)c1 | 0.23% (inactive) |
| Cc1cc(C(C)(C)C)cc(S(=O)(=O)Nc2ccc(C(=O)O)cc2)c1C | 20% (active) |
| Cc1noc(C)c1S(=O)(=O)Nc1ccc(C(=O)O)cc1 | -2.83% (inactive) |
| Cc1c(Cl)cccc1NC(=O)CCC(=O)N/N=C/c1ccco1 | 2.71% (inactive) |
| Cc1cc(C)cc(N(CC(=O)NCC2CCCO2)S(=O)(=O)c2c(C)noc2C)c1 (stereo unspecified) | -1.07% (inactive) |
| CC(Sc1nc2cc(Cl)ccc2s1)C(=O)Nc1ccc2c(c1)OCO2 (stereo unspecified) | 1.22% (inactive) |
| COc1cc(OC)cc(/C(N)=N/O)c1 | 1.41% (inactive) |
| CCOC(CNC(=O)C1CCN(S(=O)(=O)c2ccc3nc4c(c(C(=O)O)c3c2)CC(C)CC4)CC1)OCC (stereo unspecified) | -0.608% (inactive) |
| C/C=C/c1ccc(OCC(O)CN2CCCCCCC2)c(OC)c1 (stereo unspecified) | -2.18% (inactive) |
| COc1ccc(N(C(=O)c2ccc(C)cc2)S(=O)(=O)c2cccs2)cc1 | 0.9% (inactive) |
| Nc1ccc2nc3c(=O)[nH]c(=S)[nH]c3nc2c1 | 15.2% (active) |

| SMILES | inhibition |
| --- | --- |
| Cc1ccc(C2(c3ccc(C)cc3)NC(=O)N(Cc3c(C)noc3C)C2=O)cc1 | 2.04% (inactive) |
| COc1ccc(-c2cc(C(=O)N3CCN(c4ccc(F)cc4)CC3)no2)cc1 | 0.979% (inactive) |
| Cc1ccc(C(O)P(=O)(OC(C)C)c2ccc(N(C)C)cc2)cc1 (stereo unspecified) | -1.46% (inactive) |
| CN1CCN(Cc2nc3cc(NC(=O)COc4ccc([N+](=O)[O-])cc4)ccc3n2C)CC1 | -1.12% (inactive) |
| CCn1c(SCC(=O)Nc2sc(C)c(C)c2C#N)nnc1C1CC1 | 2.46% (inactive) |
| COc1ccccc1CCC(=O)OCC(=O)N1CCN(S(=O)(=O)c2ccc(C)cc2C)CC1 | 2.52% (inactive) |
| COc1cccc(-c2ccc3c(c2)S(=O)(=O)c2cccc(C(=O)O)c2C3=O)c1OC | -0.479% (inactive) |
| COCCCNC(=O)CC1C[C@H](C(=O)N2CCCCC2)[C@@]2(CCc3ccccc3)c3[nH]c4ccccc4c3CCN2C1=O (stereo partly specified) | -1.3% (inactive) |
| COc1cccc(NC(=O)Nc2nnc(N3CCCCC3C)s2)c1 (stereo unspecified) | -1.07% (inactive) |
| CC(C(=O)O)N1C(=O)c2cccc3cccc1c23 (stereo unspecified) | 3.93% (inactive) |
| FC(F)(F)c1cc(-c2ccco2)nc(NCc2ccc(Cl)cc2)n1 | -0.748% (inactive) |
| O=C(NNC1=NCCC1)c1cccc(S(=O)(=O)N2CCCCC2)c1 | 2.86% (inactive) |
| O=C(NCC#CCSc1nnc(-c2cccc3ccccc23)o1)c1cccs1 | 0.904% (inactive) |
| COC(=O)C1(C)CC1(c1ccccc1)c1ccccc1 (stereo unspecified) | -0.587% (inactive) |
| CCOC(=O)c1c(NC(=O)CN2C(=O)NC3(CCC(C)CC3)C2=O)sc(C)c1CC (stereo unspecified) | -4.1% (inactive) |
| Cc1ccc(NC(=O)Cc2nnc(SCC(=O)Nc3nncs3)n2C)cc1 | 1.58% (inactive) |
| O=C(CSc1nnnn1-c1ccc(O)cc1)N1N=C(c2ccc3ccccc3c2)CC1c1ccccc1 (stereo unspecified) | -0.544% (inactive) |
| COc1ccc(S(=O)(=O)N2CCN(C(=O)c3cc(C)oc3C)CC2)cc1 | -0.865% (inactive) |
| COc1ccc2[nH]c(C)c(CCN(Cc3cccs3)C(=S)Nc3ccccc3OC)c2c1 | 12.8% (active) |
| COc1ccc(/C=C(/NC(=O)c2ccco2)C(=O)Nc2ccc(C(C)=O)cc2)cc1 | 0.676% (inactive) |
| C(=C\c1ccccc1)/CSc1nnc(-c2cccnc2)n1Cc1ccco1 | 1.26% (inactive) |
| CC(NC(=O)c1ccc(S(=O)(=O)Nc2ccccc2)cc1)c1ccc(S(N)(=O)=O)cc1 (stereo unspecified) | -0.443% (inactive) |
